Values without a mark were called inactive. Records with an inconclusive call do not appear. Calls of active or inactive are those of the source. Unless noted, the call rests on the fitted dose curve; in most records, active means well fitted curve in the direction sought with a large enough effect; inconclusive means small, poorly fitted or top-dose-only effect, or another doubt; inactive means no such curve, though single readings can be large; an effect the other way counts as inactive or inconclusive.

The nature of test [1]: Cell Viability - Jurkat (AID 426;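 active means dose-dependent loss of cell ATP signal giving a full or clear fitted curve, ranked by lower potency value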;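 further: potency means the concentration at half of the fitted maximal effect; cells exposed to compound for 40 hours at 37 °C before ATP read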). To be noted: qHTS. A digest of the protocol:
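Cells of the human T-cell leukemia line Jurkat (E6-1) are seeded at 5000 per well, treated with compound across a concentration range for 40 hours at 37 °C, then lysed with CellTiter-Glo; luminescence reports ATP.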
(In general: qHTS replaces the single test concentration by a dilution series.)

The nature of test [2]: Cell Viability - Hek293 (AID 427;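 active means compounds whose dose-response curve shows a full or clear partial loss of cell viability, called from curve shape rather than a numeric limit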;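 further: potency means the concentration at half of the fitted maximal effect; cells exposed to compound for 40 hours at 37 °C before reading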). To be noted: qHTS. A digest of the protocol: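 Luminescent ATP read-out (CellTiter-Glo, 20 min RT) after 40 hr compound exposure at 37 °C in complete medium. Signal normalized to DMSO (basal) and 100 uM tamoxifen (100% inhibition); concentration-response fitted with the standard Hill equation to give AC50.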
A short description of test [3]: Cell Viability - NIH 3T3 (AID 541).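 Further: plate controls were DMSO alone for no effect and tamoxifen positive control for full effect; nearly all actives have a fitted effect of over 25% in size.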 Particulars: NIH 3T3 cell viability, qHTS; activity change, negative = cytotoxicity: at 92.2 µM (top of the series). In outline: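 Cells seeded at 1000/well, rested 5 hr at 37 °C, then dosed and incubated 40 hr at 37 °C. CellTiter-Glo added, 20 min room temperature, luminescence read. AC50 by Hill fit.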
Test [4] is described as follows: Cell Viability - SH-SY5Y (AID 544).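 Further: 0% = DMSO alone and -100% = 100 µM tamoxifen; nearly all actives have a fitted effect of over 55% in size.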 To be noted: SH-SY5Y neuroblastoma cell viability; viability change, negative = cytotoxic: at 92.2 µM (top of the series). A digest of the protocol:
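Cells were plated at 1500 per well and allowed 5 hr at 37 °C. Compounds were added across a concentration range and incubated 40 hr at 37 °C. CellTiter-Glo was added for 20 min at room temperature before luminescence reading.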

Test [5] in a line: Cellular Toxicity (caspase-3) MRC-5 (AID 659). To be noted: MRC-5 cells, luminescence, normalized: DMSO 0%, 10 µM staurosporine 100%; series mostly up to 91.7 µM. In outline: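 MRC-5 fibroblasts, 1500/well; 16 h cpd, 37 °C; Caspase-Glo 3/7, 1 h RT; lumi read. Norm: DMSO = 0%, 10 uM staurosporine = 100%. Hill-fit AC50 from qHTS conc-response.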
In test [6] the target is Cytochrome P450 3A4 (Homo sapiens) (UniProt P08684). Briefly: qHTS Assay for Inhibitors and Substrates of Cytochrome P450 3A4 (AID 884). Further: on the % scale 0 is the no-effect control and ±100 the full control effect; nearly all actives have a fitted effect of over 50% in size. To be noted: recombinant CYP3A4, Luciferin-PPXE luminescence; series mostly up to 57.1 µM. In outline:
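Luminescent readout of luciferin produced by CYP3A4 (20 nM) dealkylation of Luciferin-PPXE, 25 uM (its KM). NADPH-driven reaction ran 60 min at RT after 10 min compound preincubation; data scaled to 57 uM ketoconazole as 100% inhibition.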

Test [7] addresses Glucocorticoid receptor (Homo sapiens) (UniProt P04150). Nature of the test: qHTS assay for small molecule agonists of glucocorticoid receptor signaling (AID 588532; active means well fitted curve in the direction sought with a large enough effect in the signal ratio, with a control signal flat; the % refers to the signal ratio;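 further: 100% = dexamethasone at 0.1 µM and 0% = DMSO only wells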). To be noted: HeLa MMTV-bla, beta-lactamase ratio, agonist, 18 h; active compounds read high; percent of dexamethasone control, DMSO zero. In outline:
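Cells were plated and rested 3-5 h at 37 C, compounds were added in titration and incubated 18 h, then CCF4 substrate was loaded for 2 h at RT before reading blue/green fluorescence. EC50 came from Hill-equation fitting.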

Test [8] addresses Vitamin D3 receptor (Homo sapiens) (UniProt P11473). Nature of the test: qHTS assay for small molecule antagonists of vitamin D receptor signaling (AID 588541; calls by dose curve;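 further: receptor activated by calcitriol during compound treatment; on the % scale 0 is the no-effect control and ±100 the full control effect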). Particulars: HEK293T VDR-UAS-bla, beta-lactamase ratio, antagonist mode; series mostly up to 76.7 µM. In outline: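 VDR-UAS-bla HEK293T cells in 2% charcoal-stripped FBS were stimulated with 1-alpha,25-dihydroxyvitamin D3 (3 nM final) plus compound for 16 h at 37 C. The beta-lactamase CCF4 readout was normalized to 50 nM agonist and DMSO, and Hill fits gave IC50.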

Test [9] has the same target. Briefly: qHTS assay for small molecule agonists of vitamin D receptor signaling (AID 588543; calls by dose curve;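 further: 0% = DMSO basal and 100% = reference agonist control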). To be noted: HEK293T VDR-UAS-bla, beta-lactamase ratio, 16 h; series mostly up to 76.8 µM. A digest of the protocol:
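Measured: β-lactamase reporter activity (CCF4, 405 nm excitation, 460/530 nm emission) in HEK293T VDR-UAS-bla cells after 16 h compound exposure at 37 °C. Normalization against 50 nM 1α,25-dihydroxyvitamin D3 and DMSO; Hill-fit EC50.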

For test [10], the target named is Thyroid hormone receptor beta (Homo sapiens) (UniProt P10828). Briefly: qHTS assay for small molecule agonists of thyroid hormone receptor beta signaling (AID 588545; calls by dose curve;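 further: 0% = DMSO only and 100% = 10 nM T3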). To be noted: TR-UAS-bla GripTite HEK 293, beta-lactamase ratio, agonist mode, 18 h; series mostly up to 76.7 µM. A digest of the protocol:
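Compounds were tested as agonists in TR-UAS-bla-GripTite HEK 293 cells. After 18 hrs at 37 C, CCF4 substrate was added and fluorescence read after 2 hrs at room temperature.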

Test [11] in a line: qHTS assay for small molecule agonists of the antioxidant response element (ARE) signaling pathway (AID 651741; active means well fitted activation curve with a large enough effect in the signal ratio; the % refers to the signal ratio; further: potency means the concentration at half of the fitted maximal effect; on activation: % of control where 0% means no effect). To be noted: HepG2 ARE-bla reporter, beta-lactamase FRET ratio, 16 h; series mostly up to 96 µM. A digest of the protocol:
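Stably integrated ARE-beta-lactamase reporter HepG2 cells; 16 h compound incubation, 37 C; LiveBLAzer FRET substrate 2 h at room temperature; fluorescence intensity.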

Test [12] can be described thus: qHTS assay for small molecule activators of the p53 signaling pathway (AID 651743; active means well fitted activation curve with a large enough effect in the signal ratio, not every such curve was filed as active; the % refers to the signal ratio; further: % of control where 0% means no effect). To be noted: HCT-116 p53RE-bla, beta-lactamase FRET ratio, 16 h; activation: active compounds read high. In outline:
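Following 16 hours of compound exposure at 37 C, HCT-116 cells bearing the p53RE-bla reporter were loaded with LiveBLAzer B/G FRET substrate for 2 hours at room temperature and fluorescence intensity was recorded.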

A short description of test [13]: qHTS assay for small molecule disruptors of the mitochondrial membrane potential - 1 hr assay (AID 651754; calls by dose curve; further: on the % scale 0 is the no-effect control and ±100 the full control effect; nearly all actives have a fitted effect of over 35% in size). Particulars: series mostly up to 92.2 µM. A digest of the protocol:
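Loss of mitochondrial potential shifts the cationic dye from red mitochondrial aggregates to green cytoplasmic monomers. Cells (HepG2) are treated with compound for 1 hr before a 30 min dye incubation at 37C.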

Test [14] concerns the target Tumor necrosis factor (Homo sapiens) (UniProt P01375). Nature of the test: qHTS assay to identify small molecules that stimulate Tumor Necrosis Factor-alpha (TNF-alpha) secretion (AID 651757; active means well fitted curve in the direction sought with a large enough effect in the signal ratio; the % refers to the signal ratio; further: 0% is about no effect). To be noted: Human cells, HTRF 665/615 ratio; series mostly up to 92.2 µM. In outline:
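Human monocytic THP-1 cells are plated, treated with compound and held at 37 C for 17 hrs. Labeled anti-TNF-alpha antibody mixture is then added; after 3 hr at room temperature, TR-FRET signal reports secreted TNF-alpha.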

Test [15] is described as follows: Cellular Toxicity (caspase-3) BJ (AID 658). Further: potency means the concentration at half of the fitted maximal effect. Particulars: BJ fibroblasts, luminescence; Potency: caspase-3 activation; series mostly up to 91.7 µM. A digest of the protocol:
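qHTS, BJ fibroblasts, 1000 cells/well; 5 hr preincubation, 16 hr compound, 37 °C; Caspase-Glo 3/7 reagent, 1 hr RT; luminescence. DMSO = 0%, 10 uM staurosporine = 100%. Hill-equation AC50.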

The nature of test [16]: qHTS assay for small molecule activators of the nuclear factor-kappa B (NF-kB) signaling pathway (AID 651749; active means well fitted activation curve with a large enough effect in the signal ratio; the % refers to the signal ratio; further: % of control where 0% means no effect). To be noted: NF-kB-bla ME-180 cells, beta-lactamase FRET ratio, 16 h; active compounds read high. A digest of the protocol:
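In this qHTS format, compounds acting as activators increase NF-kB-driven beta-lactamase in ME-180 cells, measured as disrupted FRET after 16 hr exposure at 37C and 5% CO2.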

Test [17] is described as follows: qHTS assay for small molecule antagonists of the retinoid-related orphan receptor gamma (ROR-gamma) signaling pathway - cell viability counter screen (AID 720652; active means well fitted curve in the direction sought with a large enough effect in the repeat runs; an effect the other way counts as inactive or inconclusive;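 further: CHO reporter cells with doxycycline-induced ROR-gamma expression; compound exposure lasted 16 hr before ATP read; on the % scale 0 is the no-effect control and ±100 the full control effect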). Particulars: RORgamma reporter cell line viability counter screen; series mostly up to 92.2 µM. A digest of the protocol: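 Steps: seed CHO cells bearing TET-inducible ROR and ROR response element-luciferase; rest 5 hr at 37 C; add compound, then doxycycline; incubate 16 hr; add CellTiter-Glo and read luminescence as ATP-based viability.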

The target in test [18] is Voltage-gated inwardly rectifying potassium channel KCNH2 (Homo sapiens) (UniProt Q12809). Briefly: qHTS Assay for Small Molecule Inhibitors of the Human hERG Channel Activity (AID 588834).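 Further: top concentration of the series differs between compounds; on the % scale 0 is the no-effect control and ±100 the full control effect; lower thallium flux fluorescence means stronger hERG block; nearly all actives have a fitted effect of over 50% in size.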 To be noted: U2OS BacMam hERG, FluxOR thallium flux fluorescence; series mostly up to 92.2 µM. In outline: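 Homogeneous FluxOR thallium flux assay using hERG-expressing U2OS cells (BacMam). Compound treatment about 10 minutes preceded stimulation; reduced fluorescence taken as channel block.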

The target of test [19] is Nuclear receptor ROR-gamma (Homo sapiens) (UniProt P51449). Nature of the test: qHTS assay for small molecule antagonists of the retinoid-related orphan receptor gamma (ROR-gamma) signaling pathway (AID 651802). Further: nearly all actives have a fitted effect of over 60% in size. Further: potency means the concentration at half of the fitted maximal effect. To be noted: ROR-gamma antagonist cell reporter assay; series mostly up to 92.2 µM. A digest of the protocol: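 Steps: cells dispensed; compound or DMSO transferred by pin tool; doxycycline added to induce the ROR response element-driven luciferase; plates held 16hr at 37C; ONE-Glo added and luminescence measured.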

Test [20] in a line: qHTS assay for small molecule activators of the human pregnane X receptor (PXR) signaling pathway (AID 720659; call rule not given here; further: 0% is about no effect). Particulars: DPX-2 HepG2 CYP3A4-luciferase, 24 h; series mostly up to 92.3 µM.

Sequence of Voltage-gated inwardly rectifying potassium channel KCNH2 (Homo sapiens) (Q12809 whole entry, looked up): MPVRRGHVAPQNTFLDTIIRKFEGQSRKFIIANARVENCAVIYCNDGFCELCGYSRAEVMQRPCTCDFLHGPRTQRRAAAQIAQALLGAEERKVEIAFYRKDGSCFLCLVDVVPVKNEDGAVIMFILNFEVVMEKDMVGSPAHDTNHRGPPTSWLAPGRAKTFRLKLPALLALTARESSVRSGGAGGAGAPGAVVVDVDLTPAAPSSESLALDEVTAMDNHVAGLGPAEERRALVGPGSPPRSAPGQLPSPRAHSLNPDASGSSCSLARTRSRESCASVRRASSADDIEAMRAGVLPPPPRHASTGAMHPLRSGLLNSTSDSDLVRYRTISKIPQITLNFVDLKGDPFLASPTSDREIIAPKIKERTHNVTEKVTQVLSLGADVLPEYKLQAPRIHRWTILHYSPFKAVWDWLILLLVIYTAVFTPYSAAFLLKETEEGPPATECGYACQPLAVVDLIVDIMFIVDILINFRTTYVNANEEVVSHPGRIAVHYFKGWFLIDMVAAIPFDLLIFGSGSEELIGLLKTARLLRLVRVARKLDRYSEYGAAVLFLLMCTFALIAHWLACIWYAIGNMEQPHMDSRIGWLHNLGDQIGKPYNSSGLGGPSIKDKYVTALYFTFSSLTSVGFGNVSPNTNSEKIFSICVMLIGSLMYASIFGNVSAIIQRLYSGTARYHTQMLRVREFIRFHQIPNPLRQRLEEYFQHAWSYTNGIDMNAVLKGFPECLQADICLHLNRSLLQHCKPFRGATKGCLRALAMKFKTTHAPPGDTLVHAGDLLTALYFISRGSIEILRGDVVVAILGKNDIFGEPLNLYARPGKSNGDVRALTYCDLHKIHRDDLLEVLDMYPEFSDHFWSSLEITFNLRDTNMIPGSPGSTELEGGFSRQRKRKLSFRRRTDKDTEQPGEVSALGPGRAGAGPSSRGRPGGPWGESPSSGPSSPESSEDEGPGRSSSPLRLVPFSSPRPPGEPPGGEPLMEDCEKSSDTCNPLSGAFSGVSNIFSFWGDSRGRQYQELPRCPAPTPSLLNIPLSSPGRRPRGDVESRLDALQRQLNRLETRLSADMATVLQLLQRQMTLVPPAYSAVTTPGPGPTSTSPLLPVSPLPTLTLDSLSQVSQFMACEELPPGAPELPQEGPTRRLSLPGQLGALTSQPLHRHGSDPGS
Sequence of Cytochrome P450 3A4 (Homo sapiens) (P08684 whole entry, looked up): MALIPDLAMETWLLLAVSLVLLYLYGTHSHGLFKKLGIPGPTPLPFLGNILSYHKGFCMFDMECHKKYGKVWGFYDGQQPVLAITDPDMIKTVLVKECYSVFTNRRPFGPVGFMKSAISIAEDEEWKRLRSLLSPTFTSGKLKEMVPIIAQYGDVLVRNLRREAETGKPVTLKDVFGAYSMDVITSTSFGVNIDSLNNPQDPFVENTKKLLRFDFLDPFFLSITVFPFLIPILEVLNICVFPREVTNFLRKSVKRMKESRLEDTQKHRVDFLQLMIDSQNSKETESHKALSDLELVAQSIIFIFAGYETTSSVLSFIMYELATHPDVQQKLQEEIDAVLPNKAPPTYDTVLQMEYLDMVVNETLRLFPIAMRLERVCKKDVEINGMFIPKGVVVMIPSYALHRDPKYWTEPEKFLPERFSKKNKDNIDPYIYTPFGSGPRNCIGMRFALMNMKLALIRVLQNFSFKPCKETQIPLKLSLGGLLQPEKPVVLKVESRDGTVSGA
Sequence of Glucocorticoid receptor (Homo sapiens) (P04150 whole entry, looked up): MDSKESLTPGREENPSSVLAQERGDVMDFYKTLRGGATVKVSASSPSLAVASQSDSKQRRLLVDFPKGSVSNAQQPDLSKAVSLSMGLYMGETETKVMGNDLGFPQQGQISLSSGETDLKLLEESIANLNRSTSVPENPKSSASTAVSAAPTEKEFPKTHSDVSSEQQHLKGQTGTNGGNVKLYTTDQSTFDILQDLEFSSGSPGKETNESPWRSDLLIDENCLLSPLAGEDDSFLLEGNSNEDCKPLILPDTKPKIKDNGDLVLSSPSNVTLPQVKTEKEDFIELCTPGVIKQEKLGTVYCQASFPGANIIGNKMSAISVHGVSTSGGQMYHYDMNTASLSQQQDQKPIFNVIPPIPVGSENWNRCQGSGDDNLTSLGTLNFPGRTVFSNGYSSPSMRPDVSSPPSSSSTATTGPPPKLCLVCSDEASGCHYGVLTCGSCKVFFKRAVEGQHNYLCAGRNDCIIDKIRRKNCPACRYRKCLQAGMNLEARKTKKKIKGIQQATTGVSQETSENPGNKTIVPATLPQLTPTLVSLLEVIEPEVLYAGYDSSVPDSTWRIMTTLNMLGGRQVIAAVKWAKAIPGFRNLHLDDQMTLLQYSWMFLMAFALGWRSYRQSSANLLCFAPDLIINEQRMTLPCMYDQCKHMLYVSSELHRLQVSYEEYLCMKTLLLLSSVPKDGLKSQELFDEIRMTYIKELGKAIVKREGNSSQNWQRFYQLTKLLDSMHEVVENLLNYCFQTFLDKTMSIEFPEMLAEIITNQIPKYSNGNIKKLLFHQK
Sequence of Vitamin D3 receptor (Homo sapiens) (P11473 whole entry, looked up): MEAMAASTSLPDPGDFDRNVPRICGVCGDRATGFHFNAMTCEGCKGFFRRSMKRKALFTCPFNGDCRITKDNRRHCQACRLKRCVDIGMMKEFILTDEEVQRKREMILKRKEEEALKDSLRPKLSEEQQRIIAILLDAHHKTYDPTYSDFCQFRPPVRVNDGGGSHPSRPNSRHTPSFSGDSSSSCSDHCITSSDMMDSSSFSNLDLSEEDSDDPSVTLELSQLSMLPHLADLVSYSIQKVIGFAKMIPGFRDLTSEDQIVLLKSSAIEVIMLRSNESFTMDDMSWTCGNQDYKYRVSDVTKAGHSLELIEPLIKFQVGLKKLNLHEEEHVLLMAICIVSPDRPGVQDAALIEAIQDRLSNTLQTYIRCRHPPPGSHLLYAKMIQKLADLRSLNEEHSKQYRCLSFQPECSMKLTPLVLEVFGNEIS
Sequence of Thyroid hormone receptor beta (Homo sapiens) (P10828 whole entry, looked up): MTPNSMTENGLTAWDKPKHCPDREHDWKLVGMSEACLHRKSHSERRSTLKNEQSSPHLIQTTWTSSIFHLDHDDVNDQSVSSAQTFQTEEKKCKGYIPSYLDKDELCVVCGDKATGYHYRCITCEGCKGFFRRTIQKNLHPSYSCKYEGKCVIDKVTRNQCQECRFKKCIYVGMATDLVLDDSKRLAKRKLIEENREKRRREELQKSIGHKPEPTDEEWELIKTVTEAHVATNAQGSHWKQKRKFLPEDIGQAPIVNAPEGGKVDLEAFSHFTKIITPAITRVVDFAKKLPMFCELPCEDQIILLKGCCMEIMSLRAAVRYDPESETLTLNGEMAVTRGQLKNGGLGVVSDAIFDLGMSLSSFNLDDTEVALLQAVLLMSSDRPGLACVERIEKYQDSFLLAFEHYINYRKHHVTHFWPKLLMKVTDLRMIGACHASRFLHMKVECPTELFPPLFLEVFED
Sequence of Nuclear receptor ROR-gamma (Homo sapiens) (P51449 whole entry, looked up): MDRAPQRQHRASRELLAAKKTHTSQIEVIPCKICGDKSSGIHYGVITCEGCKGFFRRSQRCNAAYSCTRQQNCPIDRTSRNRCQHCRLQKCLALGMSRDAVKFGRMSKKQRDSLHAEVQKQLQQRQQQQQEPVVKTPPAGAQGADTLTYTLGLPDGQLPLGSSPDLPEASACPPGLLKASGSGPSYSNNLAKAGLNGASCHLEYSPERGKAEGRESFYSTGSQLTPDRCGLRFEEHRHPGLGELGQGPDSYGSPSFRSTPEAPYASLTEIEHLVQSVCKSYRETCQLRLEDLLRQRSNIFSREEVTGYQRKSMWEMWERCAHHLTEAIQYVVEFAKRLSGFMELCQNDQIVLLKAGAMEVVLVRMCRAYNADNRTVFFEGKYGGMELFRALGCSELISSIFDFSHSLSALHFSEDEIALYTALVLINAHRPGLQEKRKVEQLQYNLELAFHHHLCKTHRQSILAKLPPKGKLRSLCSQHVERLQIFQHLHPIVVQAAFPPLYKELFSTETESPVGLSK
Sequence of Tumor necrosis factor (Homo sapiens) (P01375 whole entry, looked up): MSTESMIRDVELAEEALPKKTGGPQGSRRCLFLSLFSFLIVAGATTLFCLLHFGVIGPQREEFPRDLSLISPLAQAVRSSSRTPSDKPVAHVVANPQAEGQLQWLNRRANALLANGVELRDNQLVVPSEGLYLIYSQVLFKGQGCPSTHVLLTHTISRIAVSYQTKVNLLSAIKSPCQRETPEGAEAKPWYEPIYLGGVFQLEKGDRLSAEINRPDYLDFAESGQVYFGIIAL

Regarding `CCc1ccc(C(c2ccc(CC)cc2)C(Cl)Cl)cc1`, the Potency was greater than 92 µM in test [1], greater than 92 µM in test [2] and 66.8 µM (active) in test [11]. Further, in [3], the activity change, negative = cytotoxicity was -11.4%. The Potency entry in test [4], in test [6], in test [8], in test [9], in test [10] and in test [13] was “inactive” in each case. Further, the Potency entry in test [14] is “inactive”. In addition, in test [5], the compound was classed as inactive. Further, the activation in [7] is 1.14%; in [12] it was -0.867%.

Take `CCCCCCCC/C=C\CCCCCCCC(=O)N(CCO)CCO`: in [1], the Potency is 68.3 µM (active). For the same compound, the viability change, negative = cytotoxic in test [4] is -99.3% (active). The Potency result in test [15], in test [9], in [13], in [14] and in test [17] was “inactive” throughout. The activation in test [12] is -2.93%; in test [16], 3.7%.

In the case of `Cc1ccccc1OCC1CO1` (stereo not drawn), in [2], the Potency was greater than 92 µM. In test [3], the activity change, negative = cytotoxicity was -29.7%. For the same compound, the Potency entry in [4], in test [15], in [6], in test [8], in [9] and in test [18] was “inactive” each time. Besides, the Potency entry in [11], in test [13], in test [14], in test [19] and in test [17] was “inactive” throughout. Further, the outcome in test [5] and in test [20] was inactive. Moreover, the activation in test [7] is -5.02%; in test [12] it was -0.32%; in test [16] it was -1.53%.

For the compound `CCCCCCCCOc1ccc(C(=O)O)cc1`, the Potency in [1] and in [2] was greater than 92 µM each time. Besides, the activity change, negative = cytotoxicity in test [3] is -11.5%. The Potency result in test [4], in [6], in test [8], in test [9], in [10] and in [18] was “inactive” in each case. Moreover, the Potency result in [13], in test [14], in test [19] and in test [17] was “inactive” each time. Also, the call in [5] and in test [20] was inactive. For the same compound, the activation in [7] was -4.25%; in test [12], 4.64%; in test [16], -0.0346%.

As to `CC(=O)OC(C(=O)c1ccccc1)c1ccccc1` (stereo not drawn), the Potency in test [1] and in test [2] was greater than 92 µM throughout. For the same compound, the Potency entry in [4], in test [15], in test [6], in test [10], in test [18] and in test [14] was “inactive” in each case. Moreover, in test [17], the Potency result is “inactive”. Besides, the compound was classed as inactive in [5] and in test [20]. For the same compound, the values for the activation in [7], in test [12] and in test [16] were 8.92%, -2.72% and 0.305%, respectively.

Regarding `C[C@@H]1CC2(OC(O)[C@]3(C)O[C@H]23)O[C@H]2C[C@@]3(C)[C@@H]4CC[C@H]5C(C)(C)C(O[C@@H]6OC[C@@H](O)[C@H](O)[C@H]6O)CC[C@@]56C[C@@]46CC[C@]3(C)[C@@H]12` (stereo partly drawn), the Potency in [1] was 41.2 µM; in [15], 31.6 µM (active); in test [19], 33.5 µM (active). In addition, the Potency result in test [6], in test [18] and in [14] was “inactive” each time. Further, the activation in test [7] is 1.76%; in test [12], -3.37%; in test [16], -2.65%. For the same compound, in test [20], the call was inactive.

Source of the values: PubChem BioAssay (NCATS).
